From the supplement of paper PMC10849652
The full data set covers some 7,900 targets. This sample favours those with a hit. About 0.6% of all pairs of compound and target were hits.

Assays:
Assay in all cases: log2 fold change, soluble protein after heating vs DMSO (PISA); higher = thermal stabilisation; K562 cells, 10 uM, 30 min; active = over 0.2 and 3.5 SD of the protein, either way, in both replicates (recomputed)
[1] = compound: CC[C@@H]1C(=O)N(C)c2cnc(Nc3ccc(C(=O)NC4CCN(C)CC4)cc3OC)nc2N1C1CCCC1
Summary of the method: (§1)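 Thermal stability values are relative to control samples and come from duplicates. They are expressed as log2 fold changes. For measurement, K562 cells (2×10^6 cells/mL) received 10 μM compound for 30 min, and aliquots were heated for 3 min over 48°C-58°C, pooled, and extracted at 4°C in PBS with 0.5% NP-40. Soluble protein, the supernatant after 21,000xg for 90 min, was quantified by TMTpro 16plex LC-MS/MS with equalised channel sums.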

volasertib = compound: CC[C@@H]1C(=O)N(C)c2cnc(Nc3ccc(C(=O)N[C@H]4CC[C@H](N5CCN(CC6CC6)CC5)CC4)cc3OC)nc2N1C(C)C [volasertib]
Summary of the method: as §1

[2] = compound: CC[C@H](C)N1C=C(C2=C(C=C(C=C21)C3=CN=C(C=C3)N4CCNCC4)C(=O)NCC5=C(C=C(NC5=O)C)C)C
Summary of the method: as §1

epoxomicin = compound: CC[C@H](C)[C@@H](C(=O)N[C@@H]([C@@H](C)O)C(=O)N[C@@H](CC(C)C)C(=O)[C@]1(CO1)C)NC(=O)[C@H]([C@@H](C)CC)N(C)C(=O)C [epoxomicin]
Summary of the method: as §1

[3] = compound: CCn1c(C(=O)N(C2CC2)C2CC2)cc2c3c(ncn3C)c(Nc3cc(C)n(C)n3)nc21
Summary of the method: as §1

[4] = compound: CCn1cc(-c2ccnc3[nH]c(-c4cccc(CN(C)C)c4)cc23)c(-c2ccc(NC(=O)N(C)C)cc2)n1
Summary of the method: as §1

[5] = compound: CN(C)CC(=O)Nc1ccc2[nH]c(=O)c3ccccc3c2c1
Summary of the method: as §1

rosiglitazone = compound: CN(CCOC1=CC=C(C=C1)C[C@H]2C(=O)NC(=O)S2)C3=CC=CC=N3 (racemic) [rosiglitazone]
Summary of the method: as §1

[6] = compound: CN1C2=C(C3=C1C(=O)N(N=C3)CC4=CC(=CC=C4)N)SC(=C2)S(=O)C
Summary of the method: as §1

[7] = compound: CN1CCC(CNc2ccc3ncc(-c4cccc(OC(F)(F)F)c4)n3n2)CC1
Summary of the method: as §1

Measured: log2 fold change

RABGAP1L isoform 3 (UniProt Q5R372)
inactive: [1] -0.046 | volasertib -0.107 | [2] 0.053 | epoxomicin 0.08 | [3] -0.028 | [4] -0.034 | [5] -0.011 | rosiglitazone -0.026 | [6] 0.02 | [7] 0.025

RRP36 (UniProt Q96EU6)
UniProt Q96EU6, sequence (Q96EU6 whole entry, looked up): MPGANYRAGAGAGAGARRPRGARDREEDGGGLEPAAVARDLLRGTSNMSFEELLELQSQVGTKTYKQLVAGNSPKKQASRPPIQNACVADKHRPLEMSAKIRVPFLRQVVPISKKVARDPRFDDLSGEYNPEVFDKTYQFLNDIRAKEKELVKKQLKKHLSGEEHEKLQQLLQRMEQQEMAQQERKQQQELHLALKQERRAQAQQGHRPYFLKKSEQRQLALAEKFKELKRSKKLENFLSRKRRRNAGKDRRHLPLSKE
inactive: [1] 0.217 | volasertib 0.376 | [2] -0.028 | epoxomicin -0.203 | [3] 0.002 | [4] 0.201 | [5] -0.114 | rosiglitazone -0.25 | [6] 0.316 | [7] 0.288

RETSAT (UniProt Q6NUM9)
UniProt Q6NUM9, sequence (Q6NUM9 whole entry, looked up): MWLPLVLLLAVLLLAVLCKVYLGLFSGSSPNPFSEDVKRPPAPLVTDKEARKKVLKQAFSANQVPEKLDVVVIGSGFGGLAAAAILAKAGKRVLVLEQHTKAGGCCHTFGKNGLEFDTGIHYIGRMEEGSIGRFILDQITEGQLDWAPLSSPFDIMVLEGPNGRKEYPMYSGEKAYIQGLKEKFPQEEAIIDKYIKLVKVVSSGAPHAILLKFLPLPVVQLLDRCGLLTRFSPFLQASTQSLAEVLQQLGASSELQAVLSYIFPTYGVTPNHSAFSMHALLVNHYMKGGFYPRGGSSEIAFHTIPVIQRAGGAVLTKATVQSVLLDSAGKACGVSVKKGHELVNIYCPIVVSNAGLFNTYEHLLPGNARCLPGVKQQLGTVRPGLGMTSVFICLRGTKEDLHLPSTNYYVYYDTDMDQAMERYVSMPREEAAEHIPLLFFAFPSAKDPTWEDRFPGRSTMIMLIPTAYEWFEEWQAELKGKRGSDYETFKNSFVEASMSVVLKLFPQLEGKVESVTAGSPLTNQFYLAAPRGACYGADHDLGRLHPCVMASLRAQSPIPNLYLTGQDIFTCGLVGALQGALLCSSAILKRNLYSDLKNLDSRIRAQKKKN
inactive: [1] -0.073 | volasertib -0.073 | [2] 0.024 | epoxomicin -0.003 | [3] -0.083 | [4] -0.012 | [5] 0.036 | rosiglitazone 0.042 | [6] -0.011 | [7] 0.053

RRAGB (UniProt Q5VZM2)
UniProt Q5VZM2, sequence (Q5VZM2 whole entry, looked up): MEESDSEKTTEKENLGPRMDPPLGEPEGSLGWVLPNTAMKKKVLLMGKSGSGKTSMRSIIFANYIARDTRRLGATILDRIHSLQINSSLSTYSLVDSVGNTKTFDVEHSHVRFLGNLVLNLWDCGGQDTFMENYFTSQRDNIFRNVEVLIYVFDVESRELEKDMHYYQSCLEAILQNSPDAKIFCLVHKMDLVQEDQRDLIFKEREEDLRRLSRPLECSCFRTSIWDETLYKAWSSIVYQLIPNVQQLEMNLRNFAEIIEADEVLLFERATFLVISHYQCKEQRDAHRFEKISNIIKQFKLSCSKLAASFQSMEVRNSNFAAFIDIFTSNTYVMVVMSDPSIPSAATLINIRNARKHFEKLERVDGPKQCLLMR
inactive: [1] 0 | volasertib 0.011 | [2] -0.017 | epoxomicin 0.047 | [3] 0.015 | [4] -0.041 | [5] -0.027 | rosiglitazone -0.015 | [6] -0.022 | [7] -0.191

RAB5IF isoform 5 (UniProt Q9BUV8)
inactive: [1] -0.025 | volasertib 0.036 | [2] -0.129 | epoxomicin 0.017 | [3] 0.011 | [4] -0.056 | [5] -0.031 | rosiglitazone 0.028 | [6] 0.003 | [7] 0.092

SCAF11 (UniProt Q99590)
inactive: [1] 0.145 | volasertib 0.153 | [2] -0.092 | epoxomicin -0.074 | [3] -0.007 | [4] 0.176 | [5] -0.142 | rosiglitazone -0.04 | [6] 0.148 | [7] 0.25

RSF1 (UniProt Q96T23)
UniProt Q96T23, sequence (Q96T23 whole entry, looked up): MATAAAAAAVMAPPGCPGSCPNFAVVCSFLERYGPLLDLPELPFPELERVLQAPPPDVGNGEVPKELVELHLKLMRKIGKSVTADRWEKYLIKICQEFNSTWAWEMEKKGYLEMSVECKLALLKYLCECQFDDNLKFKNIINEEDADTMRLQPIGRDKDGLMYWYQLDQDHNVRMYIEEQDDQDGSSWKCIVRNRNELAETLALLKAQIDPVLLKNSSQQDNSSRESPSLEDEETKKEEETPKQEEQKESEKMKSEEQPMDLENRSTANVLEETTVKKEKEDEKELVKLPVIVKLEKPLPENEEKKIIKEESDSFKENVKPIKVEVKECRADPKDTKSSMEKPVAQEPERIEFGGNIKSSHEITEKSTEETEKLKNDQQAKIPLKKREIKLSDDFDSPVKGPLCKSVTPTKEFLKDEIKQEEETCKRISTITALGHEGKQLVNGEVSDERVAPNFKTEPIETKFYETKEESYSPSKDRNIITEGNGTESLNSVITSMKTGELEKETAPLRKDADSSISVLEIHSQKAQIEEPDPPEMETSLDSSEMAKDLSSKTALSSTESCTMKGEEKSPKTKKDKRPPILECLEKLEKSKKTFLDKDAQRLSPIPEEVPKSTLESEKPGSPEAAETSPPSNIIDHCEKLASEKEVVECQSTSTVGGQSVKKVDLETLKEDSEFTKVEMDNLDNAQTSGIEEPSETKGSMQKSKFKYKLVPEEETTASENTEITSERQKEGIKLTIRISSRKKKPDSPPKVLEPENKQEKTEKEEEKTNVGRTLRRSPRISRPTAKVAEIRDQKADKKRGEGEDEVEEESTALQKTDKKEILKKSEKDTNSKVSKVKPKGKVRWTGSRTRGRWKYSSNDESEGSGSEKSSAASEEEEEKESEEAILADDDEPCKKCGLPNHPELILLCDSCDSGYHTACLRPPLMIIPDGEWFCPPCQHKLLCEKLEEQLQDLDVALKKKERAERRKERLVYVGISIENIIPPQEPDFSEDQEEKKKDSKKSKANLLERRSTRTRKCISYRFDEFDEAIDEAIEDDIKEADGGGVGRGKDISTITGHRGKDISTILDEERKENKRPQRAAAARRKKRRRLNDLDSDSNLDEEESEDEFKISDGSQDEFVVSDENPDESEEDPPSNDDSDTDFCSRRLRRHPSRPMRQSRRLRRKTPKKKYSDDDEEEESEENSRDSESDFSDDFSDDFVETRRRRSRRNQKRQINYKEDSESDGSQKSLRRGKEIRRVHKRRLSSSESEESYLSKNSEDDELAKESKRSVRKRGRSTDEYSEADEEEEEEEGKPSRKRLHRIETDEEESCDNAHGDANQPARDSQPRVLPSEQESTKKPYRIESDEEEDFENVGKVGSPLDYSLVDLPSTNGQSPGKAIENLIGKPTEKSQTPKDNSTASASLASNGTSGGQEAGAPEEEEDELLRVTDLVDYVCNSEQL
inactive: [1] -0.138 | volasertib -0.358 | [2] 0.012 | epoxomicin 0.165 | [3] -0.097 | [4] -0.098 | [5] 0.141 | rosiglitazone 0.006 | [6] -0.008 | [7] -0.109

RAB33B (UniProt Q9H082)
inactive: [1] -0.016 | volasertib -0.014 | [2] -0.04 | epoxomicin -0.009 | [3] -0.005 | [4] 0.09 | [5] -0.031 | rosiglitazone 0.033 | [6] -0.067 | [7] -0.006

SHCBP1 (UniProt Q8NEM2)
inactive: [1] -0.013 | volasertib -0.052 | [2] 0.102 | epoxomicin -0.008 | [3] -0.084 | [4] 0.117 | [5] 0.111 | rosiglitazone -0.028 | [6] 0.056 | [7] -0.139

SEC16A isoform 5 (UniProt O15027)
inactive: [1] -0.058 | volasertib -0.271 | [2] 0.051 | epoxomicin -0.04 | [3] -0.146 | [4] -0.048 | [5] 0.1 | rosiglitazone 0.06 | [6] 0.078 | [7] -0.047

SART3, A0A499FI31
inactive: [1] -0.235 | [2] 0.061 | epoxomicin 0.065 | [3] -0.008 | [4] -0.017 | [5] 0.017 | rosiglitazone 0.038 | [6] -0.056 | [7] -0.211
active: volasertib -0.557

SLBP (UniProt Q14493)
UniProt Q14493, sequence (Q14493 whole entry, looked up): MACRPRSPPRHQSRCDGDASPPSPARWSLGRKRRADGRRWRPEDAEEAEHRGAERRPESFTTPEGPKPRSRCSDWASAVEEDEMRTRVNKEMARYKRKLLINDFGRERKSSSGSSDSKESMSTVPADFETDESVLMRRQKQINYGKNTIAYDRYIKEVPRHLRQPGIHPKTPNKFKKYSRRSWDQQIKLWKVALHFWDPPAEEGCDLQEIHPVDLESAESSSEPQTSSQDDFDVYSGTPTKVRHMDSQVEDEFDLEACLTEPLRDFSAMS
inactive: [1] -0.052 | volasertib -0.034 | [2] 0.013 | epoxomicin 0.127 | [3] -0.03 | [4] 0 | [5] -0.003 | rosiglitazone -0.048 | [6] 0.113
active: [7] -0.291

RFC3 (UniProt P40938)
inactive: [1] -0.008 | volasertib -0.052 | [2] 0.047 | epoxomicin 0.042 | [3] 0.001 | [4] -0.081 | [5] 0.038 | rosiglitazone 0.05 | [6] -0.096 | [7] -0.008

SEC31A (UniProt O94979)
inactive: [1] -0.035 | [2] 0.021 | epoxomicin 0.034 | [3] -0.044 | [4] 0.018 | [5] 0.046 | rosiglitazone 0.018 | [6] 0.051 | [7] -0.11
active: volasertib -0.354

RPA1 (UniProt P27694)
inactive: [1] -0.108 | [2] 0.083 | epoxomicin 0.09 | [3] -0.028 | [4] -0.02 | [5] 0.044 | rosiglitazone 0.063 | [6] -0.048 | [7] -0.079
active: volasertib -0.326

SETMAR (UniProt Q53H47)
inactive: [1] -0.071 | volasertib -0.045 | [2] 0.058 | epoxomicin 0.045 | [3] -0.047 | [4] 0.015 | [5] 0.012 | rosiglitazone 0.005 | [6] -0.045 | [7] 0.108

RDH11 (UniProt Q8TC12)
UniProt Q8TC12, sequence (Q8TC12 whole entry, looked up): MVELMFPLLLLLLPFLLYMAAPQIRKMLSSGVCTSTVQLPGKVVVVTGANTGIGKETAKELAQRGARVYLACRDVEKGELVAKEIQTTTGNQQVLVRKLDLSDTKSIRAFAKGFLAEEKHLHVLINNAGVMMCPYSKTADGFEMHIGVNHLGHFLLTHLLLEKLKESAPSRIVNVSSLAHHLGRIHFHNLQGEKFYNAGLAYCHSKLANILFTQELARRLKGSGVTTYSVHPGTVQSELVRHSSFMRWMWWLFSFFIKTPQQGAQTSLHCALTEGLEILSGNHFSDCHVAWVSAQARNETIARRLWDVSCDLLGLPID
active: volasertib -0.543 | [7] -0.466
inactive: [1] -0.213 | [2] 0.015 | epoxomicin 0.045 | [3] -0.024 | [4] -0.072 | [5] 0.037 | rosiglitazone -0.041 | [6] 0.027

SF3B5 (UniProt Q9BWJ5)
UniProt Q9BWJ5, sequence (Q9BWJ5 whole entry, looked up): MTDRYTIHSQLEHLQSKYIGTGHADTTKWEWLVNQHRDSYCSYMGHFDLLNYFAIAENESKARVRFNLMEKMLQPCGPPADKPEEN
inactive: [1] 0.089 | volasertib -0.14 | [2] -0.057 | [3] 0.042 | [4] 0.035 | [5] 0.006 | rosiglitazone -0.044 | [6] 0.082 | [7] 0.035
active: epoxomicin 0.426

SAFB2 (UniProt Q14151)
inactive: [1] 0.018 | volasertib 0.118 | [2] -0.022 | epoxomicin -0.246 | [3] -0.003 | [4] 0.203 | [5] -0.061 | rosiglitazone -0.028 | [6] 0.235 | [7] 0.23

ROCK2 (UniProt O75116)
inactive: [1] -0.033 | volasertib -0.139 | [2] -0.009 | epoxomicin 0.063 | [3] -0.028 | [4] -0.178 | [5] 0.007 | rosiglitazone 0.177 | [6] -0.02 | [7] -0.042

RARS (UniProt P54136)
inactive: [1] 0.059 | volasertib -0.172 | [2] 0.072 | epoxomicin -0.085 | [3] -0.099 | [4] 0.107 | [5] 0.013 | rosiglitazone 0.034 | [6] 0.26 | [7] -0.111

SCG3 (UniProt Q8WXD2)
inactive: [1] 0.04 | volasertib 0.134 | [2] -0.013 | epoxomicin -0.119 | [3] 0.048 | [4] 0.035 | [5] -0.099 | rosiglitazone -0.027 | [6] -0.116
active: [7] 0.6

SCPEP1 (UniProt Q9HB40)
UniProt Q9HB40, sequence (Q9HB40 whole entry, looked up): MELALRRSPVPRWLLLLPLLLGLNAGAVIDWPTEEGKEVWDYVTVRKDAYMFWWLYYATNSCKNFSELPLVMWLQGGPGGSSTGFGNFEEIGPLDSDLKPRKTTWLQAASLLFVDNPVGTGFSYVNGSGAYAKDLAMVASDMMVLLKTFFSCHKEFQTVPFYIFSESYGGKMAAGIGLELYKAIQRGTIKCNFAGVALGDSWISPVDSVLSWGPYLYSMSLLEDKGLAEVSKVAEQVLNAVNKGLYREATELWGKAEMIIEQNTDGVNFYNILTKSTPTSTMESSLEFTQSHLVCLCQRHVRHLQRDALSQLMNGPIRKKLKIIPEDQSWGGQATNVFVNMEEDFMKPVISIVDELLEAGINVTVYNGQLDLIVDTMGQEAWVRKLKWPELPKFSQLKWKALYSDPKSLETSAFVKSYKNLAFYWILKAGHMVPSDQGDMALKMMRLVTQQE
active: [1] -0.608 | volasertib -1.44 | [7] -0.846
inactive: [2] -0.022 | epoxomicin 0.044 | [3] 0.011 | [4] -0.095 | [5] -0.001 | rosiglitazone 0.019 | [6] 0.019

RIC8A isoform 3 (UniProt Q9NPQ8)
UniProt Q9NPQ8, sequence (Q9NPQ8 whole entry, looked up): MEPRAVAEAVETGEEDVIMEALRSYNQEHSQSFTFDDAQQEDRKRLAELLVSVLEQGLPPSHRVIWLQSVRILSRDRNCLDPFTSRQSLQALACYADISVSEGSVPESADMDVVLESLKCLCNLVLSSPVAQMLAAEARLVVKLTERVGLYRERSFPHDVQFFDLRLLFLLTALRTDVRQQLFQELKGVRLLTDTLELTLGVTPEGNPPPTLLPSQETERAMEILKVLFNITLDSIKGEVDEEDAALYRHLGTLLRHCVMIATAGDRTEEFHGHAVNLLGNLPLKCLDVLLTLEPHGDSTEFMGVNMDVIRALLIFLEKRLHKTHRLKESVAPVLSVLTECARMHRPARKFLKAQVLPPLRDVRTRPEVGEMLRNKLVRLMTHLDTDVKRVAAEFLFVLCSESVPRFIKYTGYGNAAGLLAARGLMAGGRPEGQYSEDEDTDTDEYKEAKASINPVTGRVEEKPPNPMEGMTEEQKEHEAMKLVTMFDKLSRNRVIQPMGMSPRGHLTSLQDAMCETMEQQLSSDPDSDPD
inactive: [1] -0.149 | [2] 0.11 | epoxomicin 0.061 | [3] -0.009 | [4] 0.036 | [5] 0.011 | rosiglitazone 0.095 | [6] -0.005 | [7] -0.186
active: volasertib -0.526

RPS13 (UniProt P62277)
inactive: [1] 0.219 | volasertib 0.567 | [2] 0.035 | epoxomicin -0.324 | [3] 0.055 | [4] 0.236 | [5] -0.066 | rosiglitazone -0.12 | [6] 0.219 | [7] 0.243

REL (UniProt Q04864)
UniProt Q04864, sequence (Q04864 whole entry, looked up): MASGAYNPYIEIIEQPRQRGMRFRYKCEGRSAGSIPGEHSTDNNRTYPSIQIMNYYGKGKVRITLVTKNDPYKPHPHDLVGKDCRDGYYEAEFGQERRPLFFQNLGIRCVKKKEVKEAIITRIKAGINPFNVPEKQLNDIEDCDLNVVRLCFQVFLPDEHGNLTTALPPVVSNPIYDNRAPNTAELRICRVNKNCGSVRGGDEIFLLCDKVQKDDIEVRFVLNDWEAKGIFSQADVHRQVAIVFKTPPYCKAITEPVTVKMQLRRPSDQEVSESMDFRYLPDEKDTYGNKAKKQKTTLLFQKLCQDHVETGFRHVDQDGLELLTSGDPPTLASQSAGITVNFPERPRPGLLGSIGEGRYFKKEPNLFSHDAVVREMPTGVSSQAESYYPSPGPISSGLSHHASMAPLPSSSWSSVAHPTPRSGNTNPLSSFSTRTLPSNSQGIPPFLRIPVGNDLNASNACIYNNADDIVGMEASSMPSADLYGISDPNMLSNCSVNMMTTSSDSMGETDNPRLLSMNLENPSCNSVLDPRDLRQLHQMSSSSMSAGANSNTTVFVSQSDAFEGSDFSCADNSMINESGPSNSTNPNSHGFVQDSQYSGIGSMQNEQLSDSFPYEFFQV
inactive: [1] 0.045 | volasertib -0.176 | [2] -0.022 | epoxomicin 0.043 | [3] -0.062 | [4] 0.159 | [5] 0.003 | rosiglitazone 0.063 | [6] 0.011 | [7] 0.141

RPS25 (UniProt P62851)
inactive: [1] 0.063 | volasertib 0.338 | [2] 0.012 | epoxomicin -0.172 | [3] 0.034 | [4] 0.134 | [5] -0.03 | rosiglitazone -0.062 | [6] 0.122 | [7] 0.146

RPL38 (UniProt P63173)
inactive: [1] 0.076 | volasertib 0.187 | [2] 0.033 | epoxomicin -0.062 | [3] -0.022 | [4] -0.03 | [5] -0.02 | rosiglitazone -0.012 | [6] -0.004 | [7] 0.052

RPS15 (UniProt P62841)
inactive: [1] 0.2 | volasertib 0.294 | [2] -0.017 | epoxomicin -0.056 | [3] 0 | [4] 0.061 | [5] -0.099 | rosiglitazone -0.113 | [6] 0.164 | [7] 0.02

RTF2 (UniProt Q9BY42)
inactive: [1] -0.18 | [2] 0.003 | epoxomicin 0.118 | [3] -0.049 | [4] 0.012 | [5] 0.005 | rosiglitazone -0.055 | [6] -0.017 | [7] 0.161
active: volasertib -0.45
